We go through 32 compounds from PubChem BioAssay (EPA / NIEHS).

Several values for one entry are separate records, joined by “and”; a condition that tells them apart may be missing. Equal values may be shown once. Where a structure was tested more than once in an assay, its records may differ in their call. Activity calls are given as the source filed them. The calls were made as follows: active = hit-call score of the fitted dose curve at least 0.9, where 1 is the maximum; inactive = score below 0.9.

Read-out in test [1]: Interleukin-1 alpha (IL1a), IL1A (gene 3552)
Put plainly: BSK_KF3CT_IL1a: BioMAP Diversity Plus: KF3CT Assay for Interleukin-1 alpha (IL1a) Biomarker Activity (AID 2283070). The settings on record: primary human keratinocytes with fibroblasts; actives raise or lower the signal. The essentials:
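Primary skin co-culture (keratinocytes, foreskin fibroblasts), 24 h exposure; ELISA for IL-1a; bidirectional curve fit vs DMSO.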

Read-out in test [2]: TIMP metallopeptidase inhibitor 2 (TIMP2), TIMP2 (gene 7077)
The test can be described thus: BSK_KF3CT_TIMP2: BioMAP Diversity Plus: KF3CT Assay for TIMP metallopeptidase inhibitor 2 (TIMP2) Biomarker Activity (AID 2283071). The settings on record: primary human keratinocytes with fibroblasts; actives raise or lower the signal. The essentials: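 TIMP-2 measured by ELISA at 24 h in human keratinocyte/fibroblast primary co-cultures exposed to chemicals. Both increases and decreases were fitted against DMSO. Parallel cultures were stained with SRB for total protein as an overt-cytotoxicity check.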

Read-out in test [3]: C-C motif chemokine 2 (Homo sapiens) (UniProt P13500)
Put plainly: BSK_KF3CT_MCP1: BioMAP Diversity Plus: KF3CT Assay for Monocyte Chemoattractant Protein 1 (MCP1/CCL2) Biomarker Activity (AID 2283073). The settings on record: primary human keratinocytes with fibroblasts; actives raise or lower the signal. The essentials:
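Human keratinocyte plus foreskin fibroblast primary co-culture exposed to chemical for 24 h. MCP-1 levels measured by ELISA. Bidirectional curve fitting relative to DMSO negative control as baseline.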

Read-out in test [4]: Matrix Metallopeptidase 9 (MMP9), MMP9 (gene 4318)
The test can be described thus: BSK_KF3CT_MMP9: BioMAP Diversity Plus: KF3CT Assay for Matrix Metallopeptidase 9 (MMP9) Biomarker Activity (AID 2283074).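 As to AC50: MMP9 protein level quantified by ELISA in the co-culture.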 The settings on record: primary human keratinocytes with fibroblasts; actives raise or lower the signal. The essentials: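 ELISA read-out of MMP-9 at 24 h post-dosing in a co-culture of human skin keratinocytes and foreskin fibroblasts. Gain or loss of signal was fitted in both directions against DMSO.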

Read-out in test [5]: urokinase plasminogen activator (uPA), PLAU (gene 5328)
Put plainly: BSK_KF3CT_uPA: BioMAP Diversity Plus: KF3CT Assay for urokinase plasminogen activator (uPA) Biomarker Activity (AID 2283075). The settings on record: primary human keratinocytes with fibroblasts; actives raise or lower the signal. The essentials:
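Skin co-culture (keratinocytes + foreskin fibroblasts), human primary; 24 h post-dose; uPA by ELISA; gain/loss fit vs DMSO baseline.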

Read-out in test [6]: CD40, CD40 (gene 958)
Put plainly: BSK_LPS_CD40: BioMAP Diversity Plus: LPS Assay for CD40 Biomarker Activity (AID 2283076). The settings on record: primary human HUVEC with PBMC; actives raise or lower the signal. The essentials:
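Primary human umbilical vein endothelial cells co-cultured with peripheral blood mononuclear cells, LPS-stimulated, were dosed with chemical and read 24 h later. CD40 levels were measured by ELISA and fitted bidirectionally against DMSO as negative control and baseline.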

Read-out in test [7]: E-selectin (Homo sapiens) (UniProt P16581)
Put plainly: BSK_LPS_Eselectin: BioMAP Diversity Plus: LPS Assay for Eselectin Biomarker Activity (AID 2283077). The settings on record: primary human HUVEC with PBMC; actives raise or lower the signal. A digest of the protocol:
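Human umbilical vein endothelial cells co-cultured with peripheral blood mononuclear cells under LPS stimulation; E-selectin measured by ELISA 24 h after chemical dosing. Activity fitted bidirectionally against DMSO as negative control and baseline.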

A short description of test [8]: BSK_LPS_SRB: Viability Assessment in the BioMAP Diversity Plus: LPS Assay (AID 2283079).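 Also: total protein by sulforhodamine B absorbance as a cytotoxicity measure; measured one day after compound addition.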 The settings on record: primary human HUVEC with PBMC. The essentials:
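Human umbilical vein endothelial cells co-cultured with PBMC (LPS system) were dosed for 24 h. Total protein was stained with 0.1% sulforhodamine B after 10% TCA fixation, read at 560 nm, and fitted bidirectionally against DMSO baseline.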

Read-out in test [9]: Transforming growth factor beta 1 (TGFb1), TGFB1 (gene 7040)
Put plainly: BSK_KF3CT_TGFb1: BioMAP Diversity Plus: KF3CT Assay for Transforming growth factor beta 1 (TGFb1) Biomarker Activity (AID 2283072). The settings on record: primary human keratinocytes with fibroblasts; actives raise or lower the signal. The essentials: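 ELISA quantifies TGF-b1 at 24 h post-dose in a primary human skin co-culture of keratinocytes and fibroblasts, with gain or loss judged against DMSO. Parallel SRB total-protein staining flags overt cytotoxicity.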

Read-out in test [10]: Interleukin-8 (IL8), CXCL8 (gene 3576)
The test can be described thus: BSK_LPS_IL8: BioMAP Diversity Plus: LPS Assay for Interleukin-8 (IL8) Biomarker Activity (AID 2283078). The settings on record: primary human HUVEC with PBMC; actives raise or lower the signal. The essentials: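 Human umbilical vein endothelial cells co-cultured with PBMC were stimulated with LPS; IL-8 levels were measured by ELISA 24 h after chemical dosing. Activity was fitted bidirectionally against DMSO as negative control and baseline.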

Sequence of E-selectin (Homo sapiens) (P16581 whole entry, looked up): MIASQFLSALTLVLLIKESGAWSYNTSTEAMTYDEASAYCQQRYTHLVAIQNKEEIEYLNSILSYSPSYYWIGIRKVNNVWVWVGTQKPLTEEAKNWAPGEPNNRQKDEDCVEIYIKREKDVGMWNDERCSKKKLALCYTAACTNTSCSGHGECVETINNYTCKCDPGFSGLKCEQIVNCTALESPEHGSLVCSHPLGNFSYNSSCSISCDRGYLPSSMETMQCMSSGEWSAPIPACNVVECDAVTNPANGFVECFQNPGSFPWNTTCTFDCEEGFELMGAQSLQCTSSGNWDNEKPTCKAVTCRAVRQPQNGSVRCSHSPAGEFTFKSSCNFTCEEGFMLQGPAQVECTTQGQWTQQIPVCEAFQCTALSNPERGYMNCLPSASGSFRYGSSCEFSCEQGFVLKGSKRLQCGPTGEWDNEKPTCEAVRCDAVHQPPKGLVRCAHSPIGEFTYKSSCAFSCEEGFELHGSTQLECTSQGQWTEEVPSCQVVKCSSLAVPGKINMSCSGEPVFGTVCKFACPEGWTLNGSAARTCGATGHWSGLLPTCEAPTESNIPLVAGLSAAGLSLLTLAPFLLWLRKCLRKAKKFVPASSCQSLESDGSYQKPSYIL

For the compound `Nc1nc(N)nc(-c2ccccc2)n1`, the outcome in test [1], in test [2], in [3], in [4], in test [5] and in [6] was inactive. Moreover, the result in [7] and in test [8] was inactive.
Take `C=CCCCCCCCCC=O`: the result in [1], in test [2], in test [9], in test [3], in test [4] and in test [5] was inactive. Besides, the result in [6], in test [7] and in [8] was inactive.
In the case of `CCCC(C)C(=O)OCC` (centres undefined), the outcome in test [2], in [3], in [4], in test [5], in test [6] and in test [7] was inactive. In addition, the outcome in [10] and in test [8] was inactive.
As for `Oc1ccccc1Cc1ccccc1O`, the outcome in test [2], in [3], in test [4], in test [5], in test [6] and in test [7] was inactive. Besides, the outcome in [8] was inactive.
With `CCCCCC1=CCCC1=O`, the outcome in test [2], in test [9], in test [3], in test [4], in test [5] and in test [6] was inactive. In addition, the outcome in test [7] and in [8] was inactive.
On to `C=CC(=O)OCC(C)OCC(C)OCC(C)OC(=O)C=C` (centres undefined), for which the outcome in [2] and in test [9] was inactive. Besides, the AC50 in test [3] was 10.4 µM (active); in test [4], 14.7 µM (active); in [5], 20 µM (active); in [6], 6.73 µM (active); in test [7], 9.34 µM (active); in test [8] it was 22.9 µM (active).
As to `CCCCCCCCCCCC(=O)N(C)CC(=O)O`, the result in test [2], in [3], in test [4], in test [5], in test [6] and in test [7] was inactive. In test [8], the result was inactive.
Turning to `O=C(O)C(F)(F)C(F)(F)C(F)(F)C(F)(F)C(=O)O`, the outcome in [2], in test [3], in test [4], in test [5], in test [6] and in [7] was inactive. Further, the result in test [8] was inactive.
For `CCCCCCC=O`, the result in test [2], in test [9], in test [3], in test [4], in test [5] and in test [6] was inactive. For the same compound, the result in test [7] and in test [8] was inactive.
Take `CCN1CN(CC)CN(CC)C1`: the result in [2], in test [9], in test [3], in test [4], in test [5] and in [6] was inactive. Besides, the outcome in test [7] and in test [8] was inactive.
For `COc1ccc(C(=O)c2ccccc2)c(O)c1`, the outcome in test [2], in [9], in test [3], in [5], in test [6] and in test [7] was inactive. The outcome in [8] was inactive. Moreover, the AC50 in test [4] is 20 µM (active).
On to `CC(C)CCCCCOC(=O)CS`, for which the outcome in test [2], in test [9], in test [3], in test [4], in [5] and in [6] was inactive. Further, the outcome in test [7] and in test [8] was inactive.
Take `Cc1c(O)cccc1O`: the result in test [2], in test [9], in test [3], in [4], in test [5] and in test [6] was inactive. For the same compound, the outcome in test [7] and in test [8] was inactive.
For the compound `CCOC(=O)C1=NN(c2ccc(Cl)cc2Cl)C(C)(C(=O)OCC)C1` (centres undefined), the outcome in test [2], in [9], in test [3], in test [4], in test [5] and in test [6] was inactive. Moreover, the outcome in test [7] and in [8] was inactive.
On to `CC(Cl)COP(=O)(OCC(C)Cl)OCC(C)Cl` (centres undefined), for which the outcome in test [2], in test [9], in test [3], in [4], in [5] and in test [6] was inactive. Further, the outcome in test [7] and in test [8] was inactive.
For the compound `CC=C(C)C(C)=O`, the outcome in test [2], in test [9], in [3], in [4], in test [5] and in [6] was inactive. Also, the outcome in [7] and in [8] was inactive.
As for `CC1(C)CC(O)CC(C)(C)N1[O]`, the result in test [2], in test [9], in test [3], in test [4], in test [5] and in test [6] was inactive. Moreover, the outcome in test [7] and in [8] was inactive.
Take `CCCCCCCO`: the outcome in test [2], in test [9], in [3], in test [4], in test [5] and in [6] was inactive. The result in [7] and in test [8] was inactive.
In the case of `C=CC(=O)OCCCCCCCC(C)C`, the outcome in test [2], in test [9], in [3], in test [4], in test [5] and in [6] was inactive. The outcome in [7] and in test [8] was inactive.
For the compound `CC(C)c1cccc(C(C)C)c1N`, the outcome in test [2], in test [9], in test [3], in test [4], in [5] and in test [6] was inactive. The result in test [7] and in [8] was inactive.
As for `CC(C)[N+](C)(CCOC(=O)C1c2ccccc2Oc2ccccc21)C(C)C`, the result in [2], in [9], in [3], in test [4], in test [5] and in test [6] was inactive. For the same compound, in test [7], the result was inactive. Besides, the AC50 in test [8] is 3.97 µM (active).
As to `CCc1cccc(C)c1N(C(=O)CS(=O)(=O)O)C(C)COC` (centres undefined), the outcome in test [2], in test [9], in test [3], in [4], in [5] and in test [6] was inactive. Besides, the outcome in test [7] and in [8] was inactive.
As for `CCC1(C)C(=O)N(Cl)C(=O)N1Cl` (centres undefined), the outcome in test [2], in test [9], in [3], in [4], in [5] and in [6] was inactive. The result in test [7] and in [8] was inactive.
On to `CCCCCCCCC(CO)CCCCCC` (centres undefined), for which the outcome in test [2], in [9], in test [3], in [4], in [5] and in test [6] was inactive. Besides, the result in test [7] and in test [8] was inactive.
Consider `C=C(C)C(=O)OCCCCCCCCCCCC`, for which the result in [2], in test [9], in test [3], in test [4], in [5] and in test [6] was inactive. Further, the outcome in [7] and in [8] was inactive.
With `CCCCCCCCCCCC(C)=O`, the half-maximal activity concentration (AC50) in test [2] was 3.97 µM (active); in test [3], 31.5 µM (active); in [6], 31.3 µM (active); in [7], 23.9 µM (active). For the same compound, the outcome in test [9], in [4], in test [5] and in [8] was inactive.
Consider `C[N+](C)(C)CCCNS(=O)(=O)C(F)(F)C(F)(F)C(F)(F)C(F)(F)C(F)(F)C(F)(F)C(F)(F)C(F)(F)F`, for which the outcome in [2], in test [3], in test [5] and in test [7] was inactive. Moreover, the AC50 in test [4] was 30 µM (active) and 44.7 µM (active); in test [6], 42.8 µM (active) and 25.4 µM (active); in test [7], 48.1 µM (active); in test [8] it was 22.5 µM (active) and 33.8 µM (active).
Turning to `C1CNCCN1`, the result in test [2], in test [9], in test [3], in [4], in test [5] and in test [6] was inactive. In addition, the result in test [7] and in test [8] was inactive.
`O=C1CCCCCCCCCCCN1`: the outcome in [2], in test [9], in [3], in test [4], in test [5] and in test [6] was inactive. Further, the outcome in [7] and in test [8] was inactive.
Regarding `CC/C=C\C/C=C\C/C=C\CCCCCCCC(=O)OC`, the half-maximal activity concentration (AC50) in test [2] is 7.17 µM (active); in [9], 6.41 µM (active); in test [3], 5.29 µM (active); in test [4], 12.2 µM (active); in test [5], 20 µM (active); in [6] it was 20 µM (active). Moreover, the AC50 in test [7] was 30.1 µM (active); in test [8], 27.8 µM (active).
Take `Fc1ccc(Br)cc1`: the result in test [2], in [9], in test [3], in [4], in test [5] and in test [6] was inactive. In addition, the outcome in test [7] and in test [8] was inactive.
For `CCNc1nc(NC(C)(C)C)nc(OC)n1`, the result in [2], in [9], in test [3], in test [4], in test [5] and in [6] was inactive. Further, the result in test [7] and in [8] was inactive.

A word on the AC50: it is the midpoint of the concentration-response curve, whichever way the signal moves.
